According to PubChem BioAssay (NCI):
The panel holds about 79,000 compounds, 15% with a hit somewhere; the sample as a whole holds those more often. Activity calls are given as the source filed them. Cut-off read from the data, not from the text of the source: active = growth inhibition above about 70%; inactive = the rest.

Columns and labels:
[1] = NCI Yeast Anticancer Drug Screen. Data for the rad52 strain (AID 147);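 note: 0% = growth of vehicle-treated control cultures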; settings: S. cerevisiae rad52 mutant growth inhibition, stronger effect = higher value
Outline: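 Genetically altered yeast (DNA damage repair defect) treated with compound; inhibition calculated relative to vehicle.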

[2] = NCI Yeast Anticancer Drug Screen. Data for the wt1 strain (AID 149);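 note: 0% = growth of vehicle-treated wt1 cultures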; settings: S. cerevisiae wt1 strain (SPY 50644) growth inhibition, stronger effect = higher value
Outline: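 Yeast wt1 strain exposed to compounds; growth inhibition measured relative to vehicle-treated controls.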

[3] = NCI Yeast Anticancer Drug Screen. Data for the rad50EPP+ strain (AID 151);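 note: 0% = growth of vehicle-treated control cultures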; settings: S. cerevisiae rad50 mutant strain, stronger effect = higher value
Outline: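 Strain rad50EPP+; compound exposure; % growth inhibition vs vehicle.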

[4] = NCI Yeast Anticancer Drug Screen. Data for the mgt1 strain (AID 153); settings: S. cerevisiae mgt1 mutant growth inhibition, stronger effect = higher value
Outline: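 Read-out: yeast growth inhibition vs vehicle control. Strain mgt1, drawn from a panel altered in DNA damage repair or cell cycle control.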

[5] = NCI Yeast Anticancer Drug Screen. Data for the rad50 strain (AID 155);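 note: 0% = growth of vehicle-only cultures of the same strain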; settings: S. cerevisiae rad50 strain growth inhibition, stronger effect = higher value
Outline: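 Yeast carrying a defined DNA repair defect were exposed to test compounds, and growth was compared with vehicle-treated controls to give percent inhibition.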

[6] = NCI Yeast Anticancer Drug Screen. Data for the mec2-1 strain (AID 157); settings: S. cerevisiae mec2-1 strain, stronger effect = higher value
Outline: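 Cells of the genetically defined mec2-1 yeast strain are incubated with test compound. Inhibition of growth is calculated against vehicle-treated controls.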

[7] = NCI Yeast Anticancer Drug Screen. Data for the rad14 strain (AID 159);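 note: 0% = growth of vehicle-treated control cultures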; settings: S. cerevisiae rad14 strain growth inhibition, stronger effect = higher value
Outline: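 Yeast cells carrying a defined DNA-repair defect were exposed to compounds, and growth inhibition was calculated relative to vehicle-treated control cultures.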

[8] = NCI Yeast Anticancer Drug Screen. Data for the sgs1 mgt1 strain (AID 161);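 note: 0% = growth of cultures given vehicle only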; settings: S. cerevisiae sgs1 mgt1 strain, stronger effect = higher value
Outline: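 Read-out: growth inhibition vs vehicle controls. Cells: mutant yeast strain deficient in DNA damage repair.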

[9] = NCI Yeast Anticancer Drug Screen. Data for the CLN2oe strain (AID 163);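 note: 0% = growth of vehicle-only control cultures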; settings: S. cerevisiae CLN2oe strain, stronger effect = higher value
Outline: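 Strain altered in cell-cycle control, incubated with compound; growth compared to solvent-treated controls.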

[10] = NCI Yeast Anticancer Drug Screen. Data for the cln2 rad14 strain (AID 165);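 note: 0% = growth equal to vehicle treated cultures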; settings: S. cerevisiae cln2 rad14 strain, stronger effect = higher value
Outline: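 The screen exposed genetically defined yeast (cln2 rad14) to test compounds and scored growth inhibition relative to vehicle-treated controls.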

[11] = NCI Yeast Anticancer Drug Screen. Data for the bub3 strain (AID 167); settings: S. cerevisiae bub3 mutant strain, stronger effect = higher value
Outline: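 Compounds were applied to a genetically altered yeast strain carrying a cell-cycle control defect. Growth inhibition was scored against vehicle-treated controls.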

[12] = NCI Yeast Anticancer Drug Screen. Data for the wt2 strain (AID 169);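 note: 0% = growth of vehicle-treated yeast cultures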; settings: S. cerevisiae wt2 strain growth inhibition, stronger effect = higher value
Outline: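 Steps: yeast strain treated with compound; growth recorded; inhibition calculated relative to cultures given vehicle alone.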

[13] = NCI Yeast Anticancer Drug Screen. Data for the mlh1 strain (AID 171);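 note: 0% = growth of vehicle-treated control cultures of the same strain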; settings: S. cerevisiae mlh1 strain growth inhibition, stronger effect = higher value
Outline: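 Yeast screen: mutant strain plus compound, growth scored against vehicle control wells.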

[14] = NCI Yeast Anticancer Drug Screen. Data for the sgs1 strain (AID 173);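 note: 0% = growth of vehicle-only control cultures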; settings: S. cerevisiae sgs1 mutant, stronger effect = higher value
Outline: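 Inhibition of yeast growth served as the measure. The mutant strain was treated with each compound, and growth was normalised to cultures receiving vehicle alone.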

[15] = NCI Yeast Anticancer Drug Screen. Data for the mlh1 rad18 strain (AID 175); settings: S. cerevisiae mlh1 rad18 strain growth inhibition, stronger effect = higher value
Outline: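 Compound-treated yeast growth, normalised to vehicle controls. Strain bears defined DNA repair mutations.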

[16] = NCI Yeast Anticancer Drug Screen. Data for the rad18 strain (AID 177); settings: S. cerevisiae rad18 mutant growth inhibition, stronger effect = higher value
Outline: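 Inhibition values reflect reduced yeast growth compared with vehicle-treated controls, using a strain engineered with a DNA damage repair defect.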

[17] = at 5.0 µM (retest, dose inferred, filed as 0.5)
[18] = at 50.0 µM (retest, dose inferred, filed as 5.0)

Measured: growth inhibition

O=C(/C=C/c1cccc(Br)c1)c1ccc(Cl)cc1
active: [1]; at 100.0 µM 76% | [4]; at 100.0 µM 70% | [5]; at 50.0 µM 81.9% | [5]; at 100.0 µM 82% | [6]; at 50.0 µM 73% | [11]; [18] 84% | [11]; at 100.0 µM 82% | [12]; at 100.0 µM 72% | [13]; at 100.0 µM 76% | [14]; at 100.0 µM 73% | [15]; at 50.0 µM 75.3% | [16]; at 100.0 µM 84%
inactive: [1]; at 1.2 µM -26% | [1]; at 3.7 µM -14% | [1]; at 11.0 µM -6% | [1]; at 33.0 µM 28% | [2]; at 1.2 µM -46% | [2]; at 3.7 µM -44% | [2]; at 11.0 µM -12% | [2]; at 33.0 µM 9% | [2]; at 100.0 µM 63% | [3]; at 1.2 µM -62% | [3]; at 3.7 µM -22% | [3]; at 11.0 µM -25% | [3]; at 33.0 µM -13% | [3]; at 100.0 µM 2% | [4]; at 1.2 µM -40% | [4]; at 3.7 µM -36% | [4]; at 11.0 µM -13% | [4]; at 33.0 µM 32% | [5]; at 1.2 µM -9% | [5]; at 3.7 µM 0% | [5]; [17] 35% | [5]; at 11.0 µM 27% | [5]; at 33.0 µM 66% | [5]; [18] 47% | [6]; at 1.2 µM -65% | [6]; at 3.7 µM -68% | [6]; [17] 32% | [6]; at 11.0 µM -51% | [6]; at 33.0 µM -18% | [6]; [18] 47% | [6]; at 100.0 µM 53% | [7]; at 1.2 µM -67% | [7]; at 3.7 µM -46% | [7]; at 11.0 µM -49% | [7]; at 33.0 µM -15% | [7]; at 100.0 µM 46% | [8]; [17] 4% | [8]; [18] 60% | [9]; at 1.2 µM -17% | [9]; at 3.7 µM -19% | [9]; at 11.0 µM -13% | [9]; at 33.0 µM -12% | [9]; at 100.0 µM 36% | [10]; [17] 46% | [10]; [18] 48% | [11]; at 1.2 µM -16% | [11]; at 3.7 µM -7% | [11]; [17] 52% | [11]; at 11.0 µM 38% | [11]; at 33.0 µM 57% | [12]; at 1.2 µM -31% | [12]; at 3.7 µM -28% | [12]; at 11.0 µM -19% | [12]; at 33.0 µM 20% | [13]; at 1.2 µM -30% | [13]; at 3.7 µM -19% | [13]; at 11.0 µM -7% | [13]; at 33.0 µM 19% | [14]; at 1.2 µM -67% | [14]; at 3.7 µM -42% | [14]; at 11.0 µM -7% | [14]; at 33.0 µM 31% | [15]; [17] 26% | [15]; [18] 56% | [16]; at 1.2 µM -37% | [16]; at 3.7 µM -13% | [16]; at 11.0 µM 30% | [16]; at 33.0 µM 61%
